Screens (PubChem)
Vif imaging – HIV Vif self-association inhibitors, primary screen, imaging, HEK293T, single point; HEK293T cells, Vif self-association by quenched fluorescence, 24 h; inhibition, % at 7.49 µM; 340,000 compounds, 0.35% hits; AID 602346, 2012; in the data active means inhibition above about 50%, passing the limit was not always enough
N-glyco inh – increase of ERlucT glycosylation luciferase signal, primary screen, N-linked glycosylation inhibitor project, D54 ERlucT cells, luminescence, set 2 | AID 588692, 2011 | reporter increase, % at 12.5 µM | 360,000 compounds, 0.23% hits | D54 ERlucT glycosylation luciferase reporter, 24 h; percent of 100 nM tunicamycin response;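 active means mean luciferase reporter signal, scaled so untreated is 0 and the glycosylation-blocking control 100, at or above a set limit in every replicate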;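 further: luciferase carries N-glycosylation sites so blocking glycosylation raises the light; 0% = median of neutral control wells and 100% = median of 100 nM tunicamycin wells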
NSD2 inh – NSD2 histone methyltransferase inhibitors, primary screen, biochemical, AlphaScreen, single concentration, set 2 | NSD2 peptide methylation, 120 min | inhibition, % at 12.5 µM | 310,000 compounds, 0.54% hits; in the data active means inhibition above about 50%
DSG3 Ab inh – inhibitors of pemphigus antibody binding to DSG3, primary screen, biochemical, bead-based, flow cytometry, scFv-GFP. Desmoglein-3 (Homo sapiens), P32926. DSG3-coupled beads, scFv-anti-DSG3-GFP binding; hits give low values. binding (percent of control), % at 10 µM. 310,000 compounds, 0.48% hits;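 active means binding more than 3 SD below its plate's average and above zero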;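 further: hits lower antibody fragment binding to DSG3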
CaV13 FRET inh – Disruptors of the CACNA1D IQ motif to Ca2+-dependent inactivation inhibitor domain association, primary screening, Förster resonance energy transfer in intact living …; HEK cells, CFP/YFP FRET ICDI-IQ, plate reader, 10 min; percent FRET-ratio fall versus neutral wells; inhibition, % at 12.3 µM; 340,000 compounds, 0.098% hits; AID 743397;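 active means mean replicate inhibition of at least 30% and at least 1% of replicates passing that level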;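 further: 0% = median of the neutral control wells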
ATG4B inh – ATG4B protease inhibitors, primary screen, biochemical, fluorescence, uHTS; Cysteine protease ATG4B (Homo sapiens), Q9Y4P1; ATG4B cleavage of LC3-PLA2, NBD-HPC fluorescence, 1 h; inhibition, % at 8.33 µM; 340,000 compounds, 0.51% hits; AID 504462, 2011; in the data active means inhibition above about 40%
Target sequence (Q9Y4P1 whole entry, looked up): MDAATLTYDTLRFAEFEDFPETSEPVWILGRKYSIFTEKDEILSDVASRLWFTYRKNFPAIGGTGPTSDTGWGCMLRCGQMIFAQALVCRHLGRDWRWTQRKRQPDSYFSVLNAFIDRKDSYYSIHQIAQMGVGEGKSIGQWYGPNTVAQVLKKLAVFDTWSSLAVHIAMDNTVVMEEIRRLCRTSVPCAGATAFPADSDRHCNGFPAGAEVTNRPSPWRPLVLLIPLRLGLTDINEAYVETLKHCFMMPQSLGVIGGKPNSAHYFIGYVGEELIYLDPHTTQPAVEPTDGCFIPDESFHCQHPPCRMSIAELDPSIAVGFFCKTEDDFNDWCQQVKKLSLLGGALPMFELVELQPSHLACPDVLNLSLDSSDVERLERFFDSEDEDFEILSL
Starred values were filed as active, the others as inactive; u = inconclusive; x = no result given. A selection: hits, their analogues and other compounds. The true share with any hit is near 1.9%.

SMILES	Vif imaging	N-glyco inh	NSD2 inh	DSG3 Ab inh	CaV13 FRET inh	ATG4B inh
Cc1cc(O)c(C=O)c2c1C(=O)Oc1c(CO)c(O)c3c(c1O2)C(O)OC3=O (stereo not drawn)	2	0	x	x	x	86*
O[C@@H]1CN(Cc2cccs2)[C@@H](c2ccccc2)C[C@H]1n1cc(-c2ccc(F)cc2)nn1	-4	0	x	x	-2	x
FC(F)(F)c1cccc(NC(=S)NCc2ccc(Cl)cc2)c1	-5	-4	-6	110	-4	14
COc1ccccc1-c1oc2ccccc2c1-c1ccc2c(c1)OCO2	6	-4	x	104	-5	37
COc1cccc(NC(=O)CN(c2cccc(C(F)(F)F)c2)S(C)(=O)=O)c1	-2	-1	-2	x	-4	-17
C=CCOC(=O)N1CCN(c2cccc(C(F)(F)F)c2)CC1	2	-2	-6	103	-5	0
O=C(CSc1nnc(-c2cccs2)n1-c1ccccc1)NCc1ccc2c(c1)OCO2	x	x	7	107	-5	-9
CN(C)c1ccc(-c2noc(C3CCN(S(=O)(=O)c4cccc(C(=O)O)c4)CC3)n2)cc1	2	-1	8	98	-8	-4
COc1cc(C(=O)Nc2nc3ccccc3s2)ccc1OCc1c(C)noc1C	x	6	-2	101	-9	1
CC(=O)C1=C(C)NC(SCC(=O)c2ccc(Cl)cc2)=C(C#N)C1c1ccco1 (stereo not drawn)	58*	-5	2	96	x	-3
Cn1nnnc1Sc1ncnc2scc(-c3ccc(Cl)cc3)c12	149*	-13	x	x	-5	-3
CC(=O)Nc1ccccc1C(=O)C(=O)Nc1cccc(C(=O)NCc2ccc(C)cc2)c1	x	x	13	x	-2	x
O=C(CCN1C(=O)/C(=C/c2ccc(Cl)cc2)SC1=S)Nc1cccc(C(=O)O)c1	0	0	-4	99	-18	4
Cc1noc(C)c1CSCC(=O)Nc1cc(S(=O)(=O)N2CCOCC2)ccc1OCC(F)(F)F	-11	-2	-1	76*	-4	-1
COc1ccc(CN2C(=O)CSC2c2ccncc2)cc1 (stereo not drawn)	-2	0	-3	108	u	-7
O=C(COc1cc(F)ccc1[N+](=O)[O-])Nc1cccc(S(=O)(=O)NC2=NCCC2)c1	-3	2	0	x	-23	-5
Cc1ccc(NP(=O)(c2ccc(N(C)C)cc2NC(=O)c2cccs2)N2CCOCC2)cc1Cl (stereo not drawn)	5	-5	-1	85*	-15	6
COc1cc(C(=O)OCC(C)=O)cc(NC(=O)c2ccco2)c1OC	8	0	-3	101	179*	-5
C=CCN1C(=O)/C(=C2/Sc3ccccc3N2CC)SC1=S	85*	-2	-2	96	23	3
CCn1c(CC(=O)Nc2ccc(F)cc2)nnc1SCC(=O)NC1=NCCS1	15	1	-1	-62*	-3	2
Cc1ccccc1NC(=O)CSCC(=O)Nc1ccccc1C	-5	1	-1	101	-9	-1
O=C(COC(=O)C(Cc1ccccc1)NC(=O)c1cccs1)NCc1ccccc1 (stereo not drawn)	59*	1	0	x	-2	3
O=C(OCC(=O)N1CCc2ccccc21)c1c2c(nc3ccccc13)CCCC2	0	-3	-1	108	-17	-21
